Publication PMC7862700, “An all-to-all approach to the identification of sequence-specific readers for epigenetic DNA modifications on cytosine”

Assays:
Assay in all cases: DAPPL (digital affinity profiling via proximity ligation, sequencing); 10 mM Tris-HCl pH 7.5, 50 mM NaCl, 1 mM DTT, 4% glycerol, room temperature, 30 min; GST-TFs on glutathione beads, 16-mer random dsDNA library, 0.1% formaldehyde crosslink after washing; high values mean tight binding
Conditions in all cases: protein: recombinant; tags: N-terminal GST; dsDNA, one strand shown
[1] = target: T1, ERF (Homo sapiens, UniProt P50548 1-548)
T1 sequence: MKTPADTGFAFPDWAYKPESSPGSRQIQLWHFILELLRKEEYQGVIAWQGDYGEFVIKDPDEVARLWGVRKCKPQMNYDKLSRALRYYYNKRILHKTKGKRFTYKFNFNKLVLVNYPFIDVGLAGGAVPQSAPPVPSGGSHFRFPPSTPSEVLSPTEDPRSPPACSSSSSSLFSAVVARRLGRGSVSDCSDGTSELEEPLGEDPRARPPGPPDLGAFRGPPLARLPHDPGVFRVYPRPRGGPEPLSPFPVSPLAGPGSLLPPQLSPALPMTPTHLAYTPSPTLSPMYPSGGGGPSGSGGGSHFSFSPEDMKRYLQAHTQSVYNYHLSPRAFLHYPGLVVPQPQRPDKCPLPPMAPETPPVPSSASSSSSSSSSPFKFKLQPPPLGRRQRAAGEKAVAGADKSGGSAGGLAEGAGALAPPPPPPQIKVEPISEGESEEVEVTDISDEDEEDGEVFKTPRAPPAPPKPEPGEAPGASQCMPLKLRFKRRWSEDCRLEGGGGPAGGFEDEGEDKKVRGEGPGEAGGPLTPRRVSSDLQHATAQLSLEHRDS
Method in brief: (§1)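 After expression in yeast as GST fusions, human transcription factors were bound to glutathione beads, DNA-barcoded and mixed with a tag-only sample. The pools were incubated with 200 nmole of a 16-mer random double-stranded DNA library in Tris/NaCl/DTT/glycerol buffer (30 min, room temperature), washed and crosslinked with 0.1% formaldehyde. Proximity ligation with BsaI/T4 ligase ran for 1 h at 37 °C, before PCR amplification and sequencing on an Illumina NextSeq500. Binding signal is a hexamer's read frequency for a factor divided by its frequency for the tag-only sample.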

[2] = target: T2, ETV3L (Homo sapiens, UniProt Q6ZN32 1-361)
T2 sequence: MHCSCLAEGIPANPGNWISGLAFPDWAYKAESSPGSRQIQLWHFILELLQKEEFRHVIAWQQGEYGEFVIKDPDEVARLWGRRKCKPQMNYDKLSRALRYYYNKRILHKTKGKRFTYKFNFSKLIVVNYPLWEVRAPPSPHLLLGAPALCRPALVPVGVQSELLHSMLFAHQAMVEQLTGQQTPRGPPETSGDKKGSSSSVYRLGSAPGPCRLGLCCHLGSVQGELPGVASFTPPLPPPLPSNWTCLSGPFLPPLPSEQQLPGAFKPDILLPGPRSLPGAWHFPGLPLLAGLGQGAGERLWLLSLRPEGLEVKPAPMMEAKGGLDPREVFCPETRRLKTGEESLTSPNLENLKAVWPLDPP
Method in brief: as §1

[3] = target: T3, ETS2 (Homo sapiens, UniProt P15036 1-469)
T3 sequence: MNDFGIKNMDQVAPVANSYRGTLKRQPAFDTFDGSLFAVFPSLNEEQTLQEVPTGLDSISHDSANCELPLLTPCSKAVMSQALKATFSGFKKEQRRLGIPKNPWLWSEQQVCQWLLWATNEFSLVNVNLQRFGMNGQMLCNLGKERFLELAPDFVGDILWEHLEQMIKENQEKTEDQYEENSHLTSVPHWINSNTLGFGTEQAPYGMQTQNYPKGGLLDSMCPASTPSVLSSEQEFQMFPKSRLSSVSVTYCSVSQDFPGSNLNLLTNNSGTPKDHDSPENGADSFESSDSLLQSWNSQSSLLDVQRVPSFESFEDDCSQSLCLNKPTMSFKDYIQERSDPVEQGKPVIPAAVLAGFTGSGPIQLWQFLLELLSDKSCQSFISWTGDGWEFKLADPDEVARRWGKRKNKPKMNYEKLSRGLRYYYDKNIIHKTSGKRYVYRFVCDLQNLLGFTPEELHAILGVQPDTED
Method in brief: as §1

[4] = target: T4, SPDEF (Homo sapiens, UniProt O95238 1-335)
T4 sequence: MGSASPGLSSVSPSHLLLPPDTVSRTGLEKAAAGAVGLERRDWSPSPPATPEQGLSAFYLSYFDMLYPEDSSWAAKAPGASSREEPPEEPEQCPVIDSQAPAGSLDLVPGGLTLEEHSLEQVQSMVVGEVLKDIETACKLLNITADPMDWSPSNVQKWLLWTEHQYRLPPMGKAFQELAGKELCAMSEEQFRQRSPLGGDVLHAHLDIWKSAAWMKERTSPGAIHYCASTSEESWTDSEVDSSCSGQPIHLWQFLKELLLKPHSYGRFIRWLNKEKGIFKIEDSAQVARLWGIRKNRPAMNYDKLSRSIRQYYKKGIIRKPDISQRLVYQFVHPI
Method in brief: as §1

[5] = target: T5, ETV7 (Homo sapiens, UniProt Q9Y603 1-341)
T5 sequence: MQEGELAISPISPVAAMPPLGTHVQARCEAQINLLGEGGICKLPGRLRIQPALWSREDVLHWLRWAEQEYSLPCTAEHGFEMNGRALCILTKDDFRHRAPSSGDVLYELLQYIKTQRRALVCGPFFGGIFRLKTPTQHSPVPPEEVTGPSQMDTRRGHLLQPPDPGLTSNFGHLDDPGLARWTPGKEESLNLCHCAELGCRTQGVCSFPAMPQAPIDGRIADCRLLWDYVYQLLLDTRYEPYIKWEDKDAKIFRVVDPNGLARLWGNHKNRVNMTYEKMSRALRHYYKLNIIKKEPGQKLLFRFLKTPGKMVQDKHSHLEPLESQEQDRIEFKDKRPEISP
Method in brief: as §1

[6] = target: T6, ELF5 (Homo sapiens, UniProt Q9UKW6-2 1-255)
T6 sequence: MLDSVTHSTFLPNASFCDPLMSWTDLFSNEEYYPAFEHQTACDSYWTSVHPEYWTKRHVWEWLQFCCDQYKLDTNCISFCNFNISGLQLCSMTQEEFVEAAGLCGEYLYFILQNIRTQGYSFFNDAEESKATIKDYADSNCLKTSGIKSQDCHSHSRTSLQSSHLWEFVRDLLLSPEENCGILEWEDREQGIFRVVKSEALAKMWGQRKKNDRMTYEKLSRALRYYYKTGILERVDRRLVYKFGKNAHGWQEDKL
Method in brief: as §1

[7] = target: T7, ETV3 (Homo sapiens, UniProt P41162-2 1-143)
T7 sequence: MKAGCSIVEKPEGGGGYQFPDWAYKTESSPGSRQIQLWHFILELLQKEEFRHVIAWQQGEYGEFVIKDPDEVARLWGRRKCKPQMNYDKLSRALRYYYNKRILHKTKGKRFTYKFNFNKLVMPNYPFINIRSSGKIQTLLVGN
Method in brief: as §1

[8] = target: ETV6 (Homo sapiens, UniProt P41212 1-452)
Method in brief: as §1

Sequence of ETV6 (P41212 whole entry): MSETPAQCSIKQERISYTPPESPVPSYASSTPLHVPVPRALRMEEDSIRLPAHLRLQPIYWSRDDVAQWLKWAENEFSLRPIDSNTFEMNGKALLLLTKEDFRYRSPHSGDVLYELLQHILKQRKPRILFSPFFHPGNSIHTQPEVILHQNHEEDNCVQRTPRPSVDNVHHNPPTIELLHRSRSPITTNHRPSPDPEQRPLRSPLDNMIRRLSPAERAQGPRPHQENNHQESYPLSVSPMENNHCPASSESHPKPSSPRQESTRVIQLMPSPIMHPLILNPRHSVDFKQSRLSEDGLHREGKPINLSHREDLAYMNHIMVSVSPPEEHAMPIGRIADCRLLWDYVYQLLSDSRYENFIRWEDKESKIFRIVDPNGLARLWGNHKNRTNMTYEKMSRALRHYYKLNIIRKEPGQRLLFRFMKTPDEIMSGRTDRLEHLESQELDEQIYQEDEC

Row | Sequence | binding signal [1] | binding signal [2] | binding signal [3] | binding signal [4] | binding signal [5] | binding signal [6] | binding signal [7] | binding signal [8]
1 | CTGGGT | 1.07 fold enrichment (6-mer frequency, TF over GST control) | 1.18 fold enrichment (6-mer frequency, TF over GST control) | 1.09 fold enrichment (6-mer frequency, TF over GST control) | 1.08 fold enrichment (6-mer frequency, TF over GST control) | 1.1 fold enrichment (6-mer frequency, TF over GST control) | 1.07 fold enrichment (6-mer frequency, TF over GST control) | 1.07 fold enrichment (6-mer frequency, TF over GST control) | 1.09 fold enrichment (6-mer frequency, TF over GST control)
2 | TACCGA | 1.05 fold enrichment (6-mer frequency, TF over GST control) | 1.13 fold enrichment (6-mer frequency, TF over GST control) | 1.12 fold enrichment (6-mer frequency, TF over GST control) | 1.12 fold enrichment (6-mer frequency, TF over GST control) | 1.01 fold enrichment (6-mer frequency, TF over GST control) | 1.08 fold enrichment (6-mer frequency, TF over GST control) | 1.09 fold enrichment (6-mer frequency, TF over GST control) | 1.09 fold enrichment (6-mer frequency, TF over GST control)
3 | GCGTCC | 1.32 fold enrichment (6-mer frequency, TF over GST control) | 1.24 fold enrichment (6-mer frequency, TF over GST control) | 1.18 fold enrichment (6-mer frequency, TF over GST control) | 1.56 fold enrichment (6-mer frequency, TF over GST control) | 1.17 fold enrichment (6-mer frequency, TF over GST control) | 1.25 fold enrichment (6-mer frequency, TF over GST control) | 1.24 fold enrichment (6-mer frequency, TF over GST control) | 1.19 fold enrichment (6-mer frequency, TF over GST control)
4 | TATACT | 1.3 fold enrichment (6-mer frequency, TF over GST control) | 1.29 fold enrichment (6-mer frequency, TF over GST control) | 1.38 fold enrichment (6-mer frequency, TF over GST control) | 1.52 fold enrichment (6-mer frequency, TF over GST control) | 1.31 fold enrichment (6-mer frequency, TF over GST control) | 1.34 fold enrichment (6-mer frequency, TF over GST control) | 1.34 fold enrichment (6-mer frequency, TF over GST control) | 1.45 fold enrichment (6-mer frequency, TF over GST control)
5 | CACTCT | 1.37 fold enrichment (6-mer frequency, TF over GST control) | 1.29 fold enrichment (6-mer frequency, TF over GST control) | 1.27 fold enrichment (6-mer frequency, TF over GST control) | 1.14 fold enrichment (6-mer frequency, TF over GST control) | 1.19 fold enrichment (6-mer frequency, TF over GST control) | 1.18 fold enrichment (6-mer frequency, TF over GST control) | 1.43 fold enrichment (6-mer frequency, TF over GST control) | 1.23 fold enrichment (6-mer frequency, TF over GST control)
6 | AACCAC | 1.18 fold enrichment (6-mer frequency, TF over GST control) | 1.16 fold enrichment (6-mer frequency, TF over GST control) | 1.14 fold enrichment (6-mer frequency, TF over GST control) | 1.08 fold enrichment (6-mer frequency, TF over GST control) | 1.03 fold enrichment (6-mer frequency, TF over GST control) | 1.13 fold enrichment (6-mer frequency, TF over GST control) | 1.17 fold enrichment (6-mer frequency, TF over GST control) | 1.19 fold enrichment (6-mer frequency, TF over GST control)
7 | AAATAG | 1.11 fold enrichment (6-mer frequency, TF over GST control) | 1.15 fold enrichment (6-mer frequency, TF over GST control) | 1.12 fold enrichment (6-mer frequency, TF over GST control) | 1 fold enrichment (6-mer frequency, TF over GST control) | 1.23 fold enrichment (6-mer frequency, TF over GST control) | 1.14 fold enrichment (6-mer frequency, TF over GST control) | 1.21 fold enrichment (6-mer frequency, TF over GST control) | 1.18 fold enrichment (6-mer frequency, TF over GST control)
